Screening data (PubChem BioAssay)
PAX8 inh HTS – inhibitors of PAX8-driven TPO luciferase reporter, primary screen, RMG-I cells, single concentration. AID 652154, 2013. 360,000 compounds, 1.2% hits. inhibition, % at 12.6 µM. SteadyGlo, 24 h;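 active = mean replicate inhibition at least 60% with every replicate also reaching 60%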;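 note: luciferase light reporting Pax8 driven TPO promoter activity; plate controls were median of neutral control wells for no effect and mitoxantrone controls for full effect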
PGC1a acetyl inh – inhibitors of PGC1a acetylation signal, primary screen, cell-based, U2OS, AlphaScreen, inhibitor mode; inhibition, % at 15.6 µM; 350,000 compounds, 0.17% hits; AlphaScreen anti-acetyl-lysine; with virally co-expressed GCN5 acetyltransferase;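 active = every replicate shows inhibition of at least 40%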;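 note: 0% = neutral control wells and 100% = positive control wells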
LGR2 antag – inhibitors of bursicon-induced LGR2 CRE-luciferase signal, primary screen, cell-based, HEK293, CRE-luciferase reporter, bursicon stimulation | Drosophila bursicon receptor LGR2 (rickets) | 380,000 compounds, 0.35% hits | inhibition, % at 9.99 µM | bursicon-stimulated, 4 h;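 active = drop in luminescence signal, shown as inhibition above about 50% in the replicate tests, limit read from the data, passing the limit was not always enough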;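 note: agonist challenge used bursicon conditioned medium at about half maximal strength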
EWS-Fli block – EWS/Fli-driven NR0B1 reporter inhibitors, primary screen, A673 cells, NR0B1 luciferase, luminescence, MLPCN library; viability-normalised; inhibition, % at 12.6 µM; 350,000 compounds, 0.67% hits;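 active = mean inhibition of at least 50% after viability correction, with every replicate also passing that limit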;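 note: firefly luciferase signal divided by Alamar Blue viability fluorescence both relative to DMSO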
SIRT5 block – SIRT5 desuccinylase inhibitors, primary screen, biochemical, fluorescence imaging, single point, set 5 | Purified SirT5, succinyl-peptide AMC, trypsin-coupled fluorescence | inhibition, % at 15 µM | AID 652115, 2013 | 330,000 compounds, 1.1% hits; in the data active = inhibition above about 15%
Target sequence (Q9NXA8 whole entry, looked up): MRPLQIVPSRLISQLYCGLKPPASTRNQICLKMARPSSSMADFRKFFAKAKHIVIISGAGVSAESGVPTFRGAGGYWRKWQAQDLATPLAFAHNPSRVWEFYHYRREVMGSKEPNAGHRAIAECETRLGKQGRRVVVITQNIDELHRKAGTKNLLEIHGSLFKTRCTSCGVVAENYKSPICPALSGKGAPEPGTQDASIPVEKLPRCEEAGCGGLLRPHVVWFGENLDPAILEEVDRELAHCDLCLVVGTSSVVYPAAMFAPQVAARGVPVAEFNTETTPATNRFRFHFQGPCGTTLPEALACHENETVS
rRNA inh HTS – reduced GFP signal of wild-type E. coli, primary screen, bacterial rRNA inhibitor project, GFP/RFP fluorescence, OD600, single point; GFP signal change (wild-type ribosome), % (concentration not given with the values); E. coli WT GFP vs humanized-ribosome RFP mutants, 24 h; hits give low values; DMSO median 0, no signal -100; 350,000 compounds, 1.6% hits;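 active = significant combined selectivity score with lowered wild-type GFP, culture density cut under 30%, mutant RFP and density less affected; inactive = any of these conditions unmet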
* = called active by the depositor; / = no result shown. Compounds with a hit are over-represented: about 3.4% of the library has one in this group of screens.

SMILES	PAX8 inh HTS	PGC1a acetyl inh	LGR2 antag	EWS-Fli block	SIRT5 block	rRNA inh HTS
CCOc1ccc(NC(=O)/C=C/c2ccccc2)c([N+](=O)[O-])c1	-81.0	/	-74.3	-9.3	6.7	18.9
Cc1ccc(/C=C/C(=O)c2ccc(O)cc2)cc1	-83.6	-3.0	-40.4	-77.9	-2.5	-27.3*
COc1ccc2c3c([nH]c2c1)[C@H](CO)N(C(=O)CN1CCOCC1)CC31CN(C(=O)NC(C)C)C1	/	1.0	-1.7	-0.3	/	3.8
C[C@H]1CN([C@@H](C)CO)C(=O)c2cc(C#CC3CC3)cnc2O[C@@H]1CN(C)C(=O)c1ccc(F)cc1	/	-7.2	-1.0	-5.2	10.2	-1.8
C[C@H]1CCCCO[C@@H](CN(C)S(=O)(=O)c2cn(C)cn2)[C@@H](C)CN([C@@H](C)CO)C(=O)c2cc(NS(=O)(=O)c3ccc(Cl)cc3)ccc2O1	4.5	-13.7	-9.4	-4.5	3.6	-3.1
C[C@@H]1CN([C@H](C)CO)C(=O)c2cc(NS(=O)(=O)c3ccc(Cl)cc3)ccc2O[C@@H](C)CCCCO[C@H]1CN(C)Cc1ccc(Cl)c(Cl)c1	112.8*	16.2	9.1	16.8	4.7	0.6
COCC(=O)Nc1ccc2c(c1)OC[C@@H](C)N(Cc1ccncc1)C[C@H](C)[C@@H](OC)CN(C)C2=O	/	11.1	-4.6	-4.5	-3.9	-0.2
O=C(c1ccccc1[N+](=O)[O-])n1cnc2ccccc21	-20.8	7.3	-26.4	5.6	0.9	10.4
Cc1ccc(S(=O)(=O)N(C)C[C@H]2Oc3ccc(NC(=O)Nc4cccc5ccccc45)cc3C(=O)N([C@H](C)CO)C[C@@H]2C)cc1	9.7	-2.7	-0.3	3.6	/	4.8
C[C@H](NC(=O)c1ccco1)C(=O)Nc1ccc2c(c1)OCO2	1.3	-1.2	20.1	0.6	-2.2	3.9
COc1cc(/C=N/NS(=O)(=O)c2ccc(C(C)(C)C)cc2)cc([N+](=O)[O-])c1O	8.3	0.9	48.9	10.6	3.2	-36.2*
COc1ccc([Si](C)(C)[C@@H]2[C@@H](CCO)O[C@]3(C(=O)N(Cc4cccc(N5CCOC5=O)c4)c4ccccc43)[C@H]2C)cc1	101.8*	/	/	41.8	-0.3	/
N=C1/C(=C/c2ccc(-c3cccc(C(=O)O)c3)o2)C(=O)N=C2SC=C(c3ccccc3)N12	11.7	/	-0.6	-3.0	-5.3	-20.7*
CC(C)CC#Cc1cnc2c(c1)C(=O)N([C@H](C)CO)C[C@@H](C)[C@@H](CN(C)C(=O)Cc1ccncc1)O2	5.0	-0.2	2.2	-20.4	0.0	1.7
CSc1nc2ccc(NS(=O)(=O)c3ccc(Br)s3)cc2s1	8.9	-7.3	5.4	12.4	3.2	-43.8*
COC(=O)c1cc(NC(=O)c2cccc([N+](=O)[O-])c2C)ccc1Cl	11.2	3.4	-6.5	-7.8	11.2	-25.2*
N#C[C@H]1[C@@H](c2ccc(C#CC3CCCCC3)cc2)[C@H](CO)N1C(=O)Nc1ccc(F)cc1	/	11.8	9.8	0.0	-1.3	-8.4
CN1CCN(C(=O)C[C@@H]2C[C@@H]3c4cc(NC(=O)NC5CCCCC5)ccc4O[C@@H]3[C@@H](CO)O2)CC1	-8.8	-2.0	-5.1	-1.5	/	5.3
CC(C)(C)CC(=O)O/N=C(\N)c1ccccn1	10.1	/	61.8*	/	/	/
CC1Cc2ccccc2N1S(=O)(=O)c1cccc(C(=O)N2CC(=O)Nc3ccccc32)c1 (centres undefined)	8.9	-10.4	6.9	-19.9	-0.5	-37.3*
CC(=O)Nc1ccc(S(=O)(=O)Nc2nc3ccccc3nc2Nc2ccc(C(=O)O)c(O)c2)cc1	-4.4	9.4	6.0	6.6	47.1*	9.8
COc1ccccc1C#Cc1ccc2c(c1)[C@@H]1[C@@H](CCN1C(=O)c1cccc(F)c1)[C@H](CO)N2	/	/	3.2	/	18.2*	-4.0
